Test results from PubChem BioAssay AID902 (National Center for Advancing Translational Sciences (NCATS), 2007).
Hit rate of the full screen: of about 130,000 compounds, about 1,900 (1.5%) were called active. Roughly 5% stayed inconclusive and do not appear here. Calls come from the whole dose curve; as a rule, active = well fitted cell-killing curve with a large enough effect; inconclusive = small, poorly fitted or top-dose-only effect; inactive = no such curve, though single readings can be large or run the other way. The entries come from a sample that favours actives as a whole.

experiment: qHTS Screen for Compounds that Selectively Target Cancer Cells with p53 Mutations: Cytotoxicity of p53ts Cells at the Nonpermissive Temperature; details: H1299-p53A138V viability at 39C, ATP luminescence, 24 h; series mostly up to 46.1 µM; activity change, negative = cell killing: at the top concentration; note: nearly all actives have a fitted effect of over 55% in size
% is set by controls: 0 for no effect and ±100 for the full control effect; potency is the fitted concentration of half-maximal effect.

SMILES | activity change, negative = cell killing | Potency
Cc1ccsc1C(=O)OCC(=O)c1cc2ccccc2o1 | -18.4% (inactive) | 
COc1ccc(CC(=O)NCCc2sc3nc(-c4ccc(OC)cc4)nn3c2C)cc1 | -18% (inactive) | 
CCOc1ccc(NC(=O)CN(Cc2ccccc2)S(=O)(=O)c2ccc(Cl)cc2)cc1 | -8.08% (inactive) | 
Cc1cccc(N2CCN(S(=O)(=O)c3ccc4[nH]c5c(c4c3)CCCCC5)CC2)c1C | 7.92% (inactive) | 
COc1ccc(C(CCN(Cc2ccc(OC)c(OC)c2)C(=O)CCl)c2ccccc2)cc1 (centres undefined) |  | 3.98 µM (active)
Cc1ccc(N(CC(=O)NCc2ccc(Cl)cc2)S(=O)(=O)N(C)C)cc1 | -7.17% (inactive) | 
Cc1nn2c3ccccc3nc2n(C)c1=O | 0.337% (inactive) | 
O=C(c1cccc(C(=O)N2CCc3ccccc32)n1)N1CCc2ccccc21 | 1.43% (inactive) | 
CCc1ccc(NC(=O)C2CCCN2S(=O)(=O)c2ccc3nc(-c4ccccc4)[nH]c3c2)cc1 (centres undefined) | -17.1% (inactive) | 
Cc1c(C(=O)N2CC(C)OC(C)C2)sc2nc(-c3ccccc3)cn12 (centres undefined) | -12.2% (inactive) | 
COc1ccccc1CNc1ncnc2ccc(-c3ccc4c(c3)OCO4)cc12 | -3.34% (inactive) | 
CCOc1ccc(CCNC(=O)c2ccc3c(c2)sc2nc(-c4ccc(F)cc4)cn23)cc1OCC | -30% (inactive) | 
O=C(Nc1ccc(NC(=O)c2cccs2)cn1)c1ccco1 |  | 10 µM (active)
Cc1nc2sc(C(c3ccco3)N3CCOCC3)c(O)n2n1 (centres undefined) | 11.5% (inactive) | 
CCS(=O)(=O)c1ncc(N(Cc2ccc(F)cc2)Cc2ccco2)c(C(=O)Nc2cc(C)ccc2C)n1 | -4.76% (inactive) | 
CCCS(=O)(=O)c1c(Nc2ccccc2C)sc(C(=O)c2ccccc2)c1N | -12.5% (inactive) | 
CCc1ccc(NC(=O)CCS(=O)(=O)c2cc3c(cc2Cl)NC(=O)CO3)cc1 | -21.4% (inactive) | 
CC1CCN(S(=O)(=O)c2ccc3c(c2)N(CC(=O)NCCc2ccccc2)C(=O)CO3)CC1 | -9.14% (inactive) | 
N#Cc1ccccc1-c1ccc2ncnc(NCc3cccnc3)c2c1 | -2.85% (inactive) | 
CCOc1ccc(N(Cc2ccccc2)C(=O)c2nc(SCC)ncc2Cl)cc1 | -14.9% (inactive) | 
COc1ccc(CNC(=O)c2ccc3c(c2)nc2n3CCOC2)c(OC)c1 | -4.85% (inactive) | 
CSc1oc(-c2cccs2)nc1S(=O)(=O)c1ccc(Br)cc1 | 17.8% (inactive) | 
Cc1ccc(C)c(S(=O)(=O)c2nnn3c2nc(N2CCOCC2)c2sccc23)c1 | -8.81% (inactive) | 
c1coc(-c2nc3nc4ccccc4n3nc2-c2ccco2)c1 | -3.02% (inactive) | 
COc1ccc(CNC(=O)c2cc3c(-c4ccccc4F)nn(C)c3s2)c(OC)c1 | 14.9% (inactive) | 
CCC(C(=O)Nc1cccc(-c2nc3cccnc3s2)c1C)c1ccccc1 (centres undefined) | 18.6% (inactive) | 

SMILES | activity change, negative = cell killing | Potency
COc1ccccc1N1CCN(C(=O)CN(Cc2ccc(Cl)cc2)S(C)(=O)=O)CC1 | -9.34% (inactive) | 
Cn1nnnc1SCCNCc1ccc(Cl)c(Cl)c1 | 11.3% (inactive) | 
CN(c1nc2ccccc2n2c(-c3ccco3)nnc12)S(=O)(=O)c1ccccc1 | 1.85% (inactive) | 
Cc1ccc2c(=O)c(C(=O)c3cccc(Cl)c3)cn(CC(=O)NCc3ccccc3)c2n1 | 23.8% (inactive) | 
O=C(c1ccc2c(c1)N(Cc1ccccc1)C(=O)c1ccccc1S2(=O)=O)N1CCCC1 | -14.6% (inactive) | 
CCc1cnc2c(c1SCC(=O)c1ccccc1)c(=O)n(C)c(=O)n2C | 23.2% (inactive) | 
CN(C)c1ccc(-c2nc(NCCN3CCOCC3)c3ccccc3n2)cc1 |  | 12.6 µM (active)
Cc1cccc(NC(=O)c2cc(S(=O)(=O)N3CCC4(CC3)OCCO4)ccc2F)c1 | 5.17% (inactive) | 
O=C(Cn1c(=O)sc2ccccc21)Nc1nc2c(s1)CCCC2 | -3.55% (inactive) | 
Cc1ccccc1NC(=O)c1ccccc1 | 2.54% (inactive) | 
CC(C)c1ccc(C2CC(=O)N3CN(C4CCCCC4)CSC3=C2C#N)cc1 (centres undefined) | 6.4% (inactive) | 
CCCCN(CC)CCCNC(=O)Cn1ncc2c([nH]c3ccc(C)cc32)c1=O | -6.44% (inactive) | 
COC(=O)c1ccc(C2C(C(=O)Nc3ccccc3)=C(C)Nc3nc4ccccc4n32)cc1 (centres undefined) |  | 12.6 µM (active)
Cn1c(=O)n(Cc2c(F)cccc2Cl)c(=O)c2c1nc1n2CCN1c1ccc(F)cc1 | -11.7% (inactive) | 
COc1ccc(CCN2C(=O)c3oc4cc(C)cc(C)c4c(=O)c3C2c2ccccc2F)cc1OC (centres undefined) | -6.84% (inactive) | 
CC1=C(c2ccc(C)cc2)S(=O)(=O)NC1=NCCCN1CCN(c2cc(C)ccc2C)CC1 | 35.5% (inactive) | 
CCc1cccc(-n2nnc(-c3nsc(NC(=O)c4ccc(C)cc4)n3)c2C)c1 | 7.17% (inactive) | 
CCc1nn(CC(=O)Nc2cccc(C)c2C)c(=O)c2cc3sccc3n12 | 9.89% (inactive) | 
CCN(c1ncnc2c1cnn2-c1ccc(C)cc1)C1CCCCC1 |  | 20 µM (active)
CCOc1ccc(N(Cc2ccccc2)C(=O)c2nc(S(C)(=O)=O)ncc2Cl)cc1 |  | 3.98 µM (active)
CCOc1ccc(C(=O)/C=C/c2cn(CC(O)CN3CCCCCC3)c3ccccc23)cc1 (centres undefined) |  | 10 µM (active)
CCc1nn(CC(=O)Nc2cc(C)cc(C)c2)c(=O)c2cc3sccc3n12 | -9.46% (inactive) | 
COc1ccc(NS(=O)(=O)c2cc3c4c(c2)CC(=O)N4CCC3)cc1Cl | -7.45% (inactive) | 
COc1ccccc1C1C(C(=O)N2CCCCC2)=C(C)Nc2nc3ccccc3n21 (centres undefined) | -9.81% (inactive) | 
COC(=O)c1ccccc1NS(=O)(=O)c1ccc2c(c1)CCCN2C(C)=O | 26.2% (inactive) | 
CCc1cccc(NC(=O)Cn2nc(CC)n3c(cc4cc(C)ccc43)c2=O)c1 |  | 25.1 µM (active)

SMILES | activity change, negative = cell killing | Potency
CCC(=O)N1CCc2cc(S(=O)(=O)NCCC(=O)Nc3cccc(C)c3C)ccc21 | -12.6% (inactive) | 
N#Cc1cccc(-c2ccc3ncnc(NCc4cccs4)c3c2)c1 |  | 12.6 µM (active)
COc1cccc(C(=O)Nc2ccc3nc4n(c(=O)c3c2)CCCCC4)c1 | -25.8% (inactive) | 
Cc1nnc(C)n1/N=C/c1ccc(C(C)C)cc1 | -10.4% (inactive) | 
Cc1c(NC(=O)Cc2ccccc2)cccc1-c1nc2cccnc2s1 | 0.432% (inactive) | 
Cc1cccc(C(=O)NCCc2nc3ccccc3n2Cc2ccccc2Cl)c1 | -12.8% (inactive) | 
CC(C)(C)c1csc(NC2=NS(=O)(=O)c3ccccc32)n1 |  | 12.6 µM (active)
Oc1c(C(c2ccccc2Cl)N2CCOCC2)sc2nc(-c3ccco3)nn12 (centres undefined) | -14% (inactive) | 
CCc1ccc(-n2nnc(-c3nc(-c4ccccc4)no3)c2C)cc1 | -4.05% (inactive) | 
COc1ccc(-c2nc(S(=O)(=O)c3ccccc3)c(N3CCCCC3)o2)cc1 | 12.8% (inactive) | 
Cc1ccc(Nc2c(-c3ccc(C)s3)nc3ccccn23)cc1 | 1.41% (inactive) | 
CC(=O)N1CCc2cc(Br)cc(S(=O)(=O)CCC(=O)NCCc3ccc(Cl)cc3)c21 | -2.18% (inactive) | 
CCC(C)NC(=O)Cn1c(=O)n(-c2ccc(Cl)cc2)c(=O)c2c3c(sc21)CCCC3 (centres undefined) | -4.46% (inactive) | 
c1ccc2[nH]c(NCCN3CCOCC3)nc2c1 | 2.07% (inactive) | 
CCN(C(=O)c1sc2cc(OC)ccc2c1Cl)c1ccccc1 | -4.72% (inactive) | 
CCOC(=O)c1c(C)[nH]c(C)c1S(=O)(=O)N1CCCC(C(=O)NCc2ccccc2Cl)C1 (centres undefined) | 2.61% (inactive) | 
CCCCOc1ccc(C(=O)Nc2cccc(-c3nc4ccccc4o3)c2C)cc1 | 35.1% (inactive) | 
Cc1c(C(=O)NCc2ccccc2Br)oc2ccc3c(c12)C(=O)CC(C)(C)O3 |  | 15.8 µM (active)
Cc1ccc(C(=O)N2CCCCCC2)cc1Br | 5.68% (inactive) | 
CCOc1ccc(-n2c(C)nc3c(cnn3-c3ccc(C)cc3)c2=O)cc1 | 6.42% (inactive) | 
CCOc1ccc(C2C(C(=O)NC)=C(C)Nc3nc4ccccc4n32)cc1OC (centres undefined) | 8.77% (inactive) | 
c1ccc(CNc2ncnc3[nH]ncc23)cc1 | 29.4% (inactive) | 
O=C(NC1CC(=O)N(c2ccccc2)C1)c1ccco1 (centres undefined) | -7.23% (inactive) | 
CCOc1ccc(-c2nnc(-c3ccco3)o2)cc1 |  | 12.6 µM (active)
COc1ccc(C(=O)Nc2nncs2)c(OC)c1 | -26.2% (inactive) | 
COc1ccccc1Nc1c2c(nc3ccc(NC(=O)/C=C/c4cc(OC)c(OC)c(OC)c4)cc13)CCCC2 |  | 15.8 µM (active)

SMILES | activity change, negative = cell killing | Potency
CCCCN1C(=O)c2[nH]nc(-c3ccccc3O)c2C1c1cccc(OCc2ccccc2)c1 (centres undefined) |  | 25.1 µM (active)
Cc1ccc(CCNC(=O)c2ccc3c(c2)N(Cc2cc(C)ccc2C)C(=O)c2ccccc2S3=O)cc1 (centres undefined) | 1.71% (inactive) | 
Cc1cccc2nc(-c3ccc(Cl)s3)c(Nc3ccc4c(c3)OCCO4)n12 | -25.1% (inactive) | 
Cc1c(NC(=O)C(C)(C)C)cccc1-c1nc2ccccc2s1 |  | 15.8 µM (active)
CCCC(=O)N1c2ccc(-c3csc(N)n3)cc2CC1C (centres undefined) |  | 12.6 µM (active)
COc1ccc(NC(=O)c2c(C)oc3c2CCCC3)cc1 | -9.84% (inactive) | 
CCN(CCCNC(=O)c1ccc(Sc2ccc(C)cc2)c(NC(C)=O)c1)c1cccc(C)c1 | -24.9% (inactive) | 
O=C(NCCS(=O)(=O)N1CCN(c2ccc(F)cc2)CC1)c1ccccc1Br | -17.1% (inactive) | 
CCCCc1nn2c(=O)cc(COC(=O)c3ccc(NC(=O)c4ccccc4C)cc3)nc2s1 | -22% (inactive) | 
O=C(/C=C/c1ccccc1)N1CCN(Cc2cc(=O)n3nc(-c4ccccc4F)sc3n2)CC1 | -9.93% (inactive) | 
CCOc1ccc(Nc2c(S(=O)(=O)c3ccccc3)cnc3ccccc23)cc1 | -6.31% (inactive) | 
Cn1c(=O)c(C(=O)Nc2ncccn2)c(O)c2ccccc21 |  | 12.6 µM (active)
CCCc1nn2c(=O)cc(COC(=O)c3ccc(NC(=O)COc4ccc(F)cc4)cc3)nc2s1 | 11.1% (inactive) | 
COc1ccccc1N1CCN(Cc2nnnn2CCc2ccccc2)CC1 | 6.43% (inactive) | 
CCc1ccc(-n2nc(C)c3c(C)cc(=O)n(CC(=O)Nc4ccc(F)cc4C)c32)cc1 | -8.83% (inactive) | 
Cc1ccc(CNC(=O)CN2CCN(Cc3ccc(Cl)cc3)C2=O)cc1 | -8.84% (inactive) | 
CCOc1ccc(NC(=O)Cn2c(=O)n(CCCC(=O)NCc3ccc4c(c3)OCO4)c(=O)c3ccccc32)cc1 | 2.75% (inactive) | 
OCCN1CCN(CC/C=C2\c3ccccc3Sc3ccc(C(F)(F)F)cc32)CC1 |  | 15.8 µM (active)
COC(=O)c1ccc(-c2nc3cc(NC(C)=O)ccc3o2)cc1 | -4.16% (inactive) | 
Cc1ccn2c(Nc3ccc4c(c3)OCCO4)c(-c3ccc(C)s3)nc2c1 |  | 12.6 µM (active)
c1ccc(-c2nc(NCc3ccco3)c3ccccc3n2)cc1 | -12.3% (inactive) | 
CCOC(=O)c1cccc(NC(=O)c2cc(CN3CCCC3)on2)c1 | -17.2% (inactive) | 
CCCc1[nH]nc2c1C(c1ccc(OC)c(Cn3nc(C)c(Br)c3C)c1)C(C#N)=C(N)O2 (centres undefined) |  | 7.94 µM (active)
CC1CCc2noc(NC(=O)c3ccc([N+](=O)[O-])cc3)c2C1 (centres undefined) | 2.77% (inactive) | 
Cc1ccc(NC(=O)Cn2c(=O)n(-c3ccccc3)c(=O)c3c4c(sc32)CCCC4)cc1 |  | 12.6 µM (active)
COC(=O)c1sc2ncccc2c1-n1c(C)ccc1C | -13.8% (inactive) | 
